In PubChem BioAssay (EPA / NIEHS):
Where “and” joins values, the source holds several entries; their conditions need not be identical. Equal values may be shown once. A structure can be active in one record and inactive in another. Calls of active or inactive are those of the source. The calls were made as follows: active = hit-call score of the fitted dose curve at least 0.9, where 1 is the maximum; inactive = score below 0.9.

Test: ATG_AP_2_CIS: Attagene CIS-FACTORIAL HepG2 Assay for human Activator Protein 2 (AP-2) (AID 2282932)
Settings: HepG2 AP-2 cis-reporter, Attagene transcription factor profiling; actives raise or lower the signal
Procedure: ATG_CIS is a cell-based, multiplexed-readout assay that uses HepG2, a human liver cell line, with measurements taken at 24 hours after chemical dosing in a 24-well plate.ATG_AP_2_CIS is one of 52 assay component(s) measured or calculated from the ATG_CIS assay. It is designed to make measurements of mRNA induction, a form of inducible reporter, as detected with fluorescence intensity signals by Reverse transcription polymerase chain reaction (RT-PCR) and Capillary electrophoresis technology.Data from the assay component ATG_AP_2_CIS was analyzed into 1 assay endpoint. This assay endpoint, ATG_AP_2_CIS, was analyzed with bidirectional fitting relative to DMSO as the negative control and baseline of activity. Using a type of inducible reporter, measures of mRNA for gain or loss-of-signal activity can be used to understand the reporter gene at the transcription factor-level as they relate to the gene TFAP2A and TFAP2B and TFAP2D. Furthermore, this assay endpoint can be referred to as a primary readout, because this assay has produced multiple assay endpoints where this one serves a reporter gene function. To generalize the intended target to other relatable targets, this assay endpoint is annotated to the dna binding intended target family, where the subfamily is basic helix-turn-helix leucine zipper.
Human liver HepG2 cells are transiently transfected with multiple reporter transcription units (MRTUs) in 6-well plates using FuGene 6 reagent (Roche; 3 ml FuGene/1 mg DNA). The MRTU constructs are regulated by a cis-regulating element (promoter). […] A major difference between the CIS and TRANS system is that in CIS activities of endogenous TFs are measured, whereas the TRANS assay evaluates changes in activities of exogenous, chimeric NR-Gal4 proteins. […] At the end of 24 hour incubation, total RNA was isolated using TriZol reagent (Invitrogen). The isolated RNA is then reverse-transcribed using oligo(dT) primer and Mo-MLV reverse transcriptase (Invitrogen) with DNAse I (Ambion) treatment for 30 min. The one-tenth of the produced cDNA was amplified by PCR using Taq DNA polymerase (Invitrogen) and two reporter sequence-specific primers. The PCR products were fluorescently labeled by primer extension with 6-arboxyfluorescein (6-FAM) 5'-labeled reporter sequence-specific primer (2 min at 95 C, 20 s at 68 C and 10 min at 72 C) and these products were digested with 5U of HpaI (New England Biolabs) for 2h at 37 C. The fragments were purified using Qiaquick PCR columns (Qiagen), analyzed on an ABI 3130xL genetic analyzer (Applied Biosystems) with peak positions identified by using a set of X-rhodamine (ROX)-labeled MapMarker1000 molecular weight standards (BioVentures). The raw capillary electrophoresis data was processed using Attagraph software (Attagene).

Structure (SMILES) | outcome | AC50
Oc1ccc(C(c2ccc(O)cc2)C(Cl)(Cl)Cl)cc1 | inactive | –
COc1c(Cl)ccc(Cl)c1C(=O)O | inactive | –
O=C(c1ccccc1)C1CCCCC1 | inactive | –
C#CCOC(=O)[C@@H](C)Oc1ccc(Oc2ncc(Cl)cc2F)cc1 | inactive | –
O=C(c1ccc(O)cc1O)c1ccc(O)cc1O | inactive | –
CCC(O)=C1C(=O)CC(C(=O)O)CC1=O (stereo not given) | inactive | –
CCN(Cc1c(F)cccc1Cl)c1c([N+](=O)[O-])cc(C(F)(F)F)cc1[N+](=O)[O-] | inactive | –
COCCO | inactive | –
c1ccc(Nc2ccccc2)cc1 | inactive | –
C[C@]12C[C@H](O)[C@H]3[C@@H](CCC4=CC(=O)CC[C@@]43C)[C@@H]1CC[C@@H]2C(=O)CO | inactive | –
N[C@@H](Cc1cc(I)c(Oc2ccc(O)c(I)c2)c(I)c1)C(=O)O | inactive | –
CCCCCOC(=O)COc1cc(N2C(=O)C3=C(CCCC3)C2=O)c(F)cc1Cl | inactive | –
COc1nc(C)nc(NC(=O)NS(=O)(=O)c2ccccc2OCCCl)n1 | inactive | –
COC(=O)c1ccccc1S(=O)(=O)NC(=O)Nc1nc(OC(F)F)cc(OC(F)F)n1 | inactive | –
Cc1nn(C)c(Oc2ccccc2)c1C=NOCc1ccc(C(=O)OC(C)(C)C)cc1 | inactive | –
CCCCC(CC)COC(=O)c1ccccc1C(=O)O (stereo not given) | inactive | –
COC(=O)c1ccc(CNS(C)(=O)=O)cc1S(=O)(=O)NC(=O)Nc1nc(OC)cc(OC)n1 | inactive | –
CCCCCCC(C)OC(=O)COc1nc(F)c(Cl)c(N)c1Cl (stereo not given) | inactive | –
CSC(=O)c1cccc2nnsc12 | inactive | –

Structure (SMILES) | outcome | AC50
COC(=O)c1cccc(C)c1S(=O)(=O)NC(=O)Nc1nc(OCC(F)(F)F)nc(N(C)C)n1 | inactive | –
CCCCOC(=O)C(C)Oc1ccc(Oc2ccc(C(F)(F)F)cn2)cc1 (stereo not given) | inactive | –
CCCOC(=O)NCCCN(C)C | inactive | –
CCOC(=O)COc1cc(-n2ncc(C(F)(F)F)c(C)c2=O)c(F)cc1Cl | inactive | –
CCCN(CCC)C(=O)SCC | inactive | –
CC(C)(c1ccc(O)cc1)c1ccc(O)cc1 | inactive | 121 µM (active) and 148 µM (active) and 101 µM (active)
CCN(CC)C(=O)c1cccc(C)c1 | inactive | –
CCCCOCCOCCOCc1cc2c(cc1CCC)OCO2 | inactive | –
CC(C)CCCCCCc1ccc(O)cc1 | inactive | 18.2 µM (active) and 17.2 µM (active)
CCCN(CCC)c1c([N+](=O)[O-])cc(C(F)(F)F)c(N)c1[N+](=O)[O-] | inactive | –
C#C[C@]1(O)CC[C@H]2[C@@H]3CCC4=CC(=O)CC[C@@H]4[C@H]3CC[C@@]21CC | inactive | –
CC1(C)C(C=C(Cl)Cl)C1C(=O)OCc1cccc(Oc2ccccc2)c1 (stereo not given) | inactive | –
CC(=O)S[C@@H]1CC2=CC(=O)CC[C@]2(C)[C@H]2CC[C@@]3(C)[C@@H](CC[C@@]34CCC(=O)O4)[C@H]12 | inactive | –
CCC(C)OC(=O)N1CCCCC1CCO (stereo not given) | inactive | –
O=C(O)c1ccccc1 | inactive | –
COC(=O)c1c(Cl)nn(C)c1S(=O)(=O)NC(=O)Nc1nc(OC)cc(OC)n1 | inactive | –
COC(=O)c1ccc(I)cc1S(=O)(=O)NC(=O)Nc1nc(C)nc(OC)n1 | inactive | –
CCCCOC(=O)[C@@H](C)Oc1ccc(Oc2ccc(C(F)(F)F)cn2)cc1 | inactive | –
c1ccc2[nH]c(-c3cscn3)nc2c1 | inactive | –
